This excerpt belongs to a sample that is enriched for hits.
GoLoco inh red = blocks human Gai1 binding to RGS12 GoLoco peptide, red readout | Potency, µM (series often up to 61.6 µM), for the others: at the highest dose activity, negative = inhibition, actives largely listed as inhibitors | Gai1:RGS12 GoLoco peptide FP, rhodamine, 10 min | hit rate 0.44% among 230,000; active means well fitted inhibition curve with a large enough effect, not every such curve was filed as active; inactive means no such curve, though single readings can be large or run the other way; further: nearly all actives have a fitted effect of over 30% in size
Target sequence (P63096 whole entry, looked up): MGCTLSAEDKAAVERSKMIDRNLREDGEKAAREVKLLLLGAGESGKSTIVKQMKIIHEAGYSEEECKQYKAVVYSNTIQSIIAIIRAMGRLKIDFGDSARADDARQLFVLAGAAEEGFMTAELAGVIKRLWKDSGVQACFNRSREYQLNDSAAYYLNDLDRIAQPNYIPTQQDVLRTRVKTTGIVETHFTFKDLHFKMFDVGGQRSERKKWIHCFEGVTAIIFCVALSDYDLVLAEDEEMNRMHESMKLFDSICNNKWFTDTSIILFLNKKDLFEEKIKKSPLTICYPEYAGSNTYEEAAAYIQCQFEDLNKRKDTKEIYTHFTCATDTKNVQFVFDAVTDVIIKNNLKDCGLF
BLM inh = blocks DNA unwinding by human BLM helicase | P54132 | recombinant BLM DNA unwinding, fluorescence dequenching | Potency, µM (titrated, usually from 56.1 µM), for the others: at the top dose activity change, negative = inhibition, usual class: inhibitors | hit rate 0.2% among 350,000 | AID 2528;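 further: plate controls were vehicle for no effect and no enzyme for full effect; nearly all actives have a fitted effect of over 35% in size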
APEX1 inh = inhibitors of human APE1 endonuclease. Potency, µM (doses to about 65.8 µM), without a hit: at the highest dose activity change, negative = inhibition, hits mostly inhibitors. recombinant APE1, TAMRA/BHQ-2 abasic DNA cleavage fluorescence. hit rate 0.35% among 350,000. P27695;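 further: plate controls were vehicle for no effect and reference inhibitor for full effect; nearly all actives have a fitted effect of over 55% in size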
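Readout is kinetic fluorescence (ex 525, em 598 nm) from cleavage of 50 nM TAMRA/BHQ-2 THF abasic duplex by 0.75 nM APE1, compound added 15 min beforehand at RT.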
L3MBTL1 inh = inhibitors of human L3MBTL1; Q9Y468; Potency, µM (doses to about 57.1 µM), inactives show at the top dose activity, negative = inhibition, actives largely listed as inhibitors; AlphaScreen L3MBTL1–H3K9me1 peptide binding; hit rate 0.66% among 230,000; further: nearly all actives have a fitted effect of over 60% in size
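AlphaScreen assay: L3MBTL1 (50 nM final) was preincubated 30 min at room temperature with biotinylated H3(1-15)K9me1 peptide (75 nM final), then 30 min with library compounds; streptavidin donor and nickel chelate acceptor beads (10 ug/mL final) added, 30 min dark.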
KDM4E inh = JMJD2E (human) inhibition. B2RXH2. JMJD2E catalytic domain, FDH-coupled NADH fluorescence (FDH is formaldehyde dehydrogenase). Potency, µM (top dose mostly 57.1 µM), inactives show at the highest dose activity change, negative = inhibition, most hits filed as inhibitors. hit rate 1.6% among 230,000. AID 2147; active means well fitted inhibition curve with a large enough effect, not every such curve was filed as active; inconclusive means small, poorly fitted or top-dose-only effect, or another doubt; inactive means no such curve, though single readings can be large or run the other way;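 further: 0% = wells with enzyme and -100% = buffer wells without enzyme; nearly all actives have a fitted effect of over 50% in size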
RECQ1 inh-1 = inhibitors of human RECQ1 DNA helicase; P46063; RECQ1 DNA unwinding, red fluorescence kinetic read; Potency, µM (series often up to 57.3 µM), for the others: top-dose activity, negative = inhibition, hits mostly inhibitors; hit rate 0.54% among 240,000;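 further: plate controls were vehicle for no effect and no enzyme for full effect; nearly all actives have a fitted effect of over 30% in size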
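RECQ1T1 50 nM; forked duplex (20 bp + 30-nt ss tails) 200 nM, ATP 2 mM final; pH 8.0, 2 mM MgCl2, 2.5 ug/ml poly(dI-dC); 15 min compound preincubation; discontinuous kinetic read over 2 h at RT.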
RECQ1 conf = confirmation of human RECQ1 helicase inhibitors; Potency, µM (doses to about 229 µM), inactives show top-dose activity change, negative = inhibition, usual class: inhibitors; hit rate 28% among 610; shares compounds with RECQ1 inh-1; RECQ1 helicase DNA unwinding, fluorescence; further: nearly all actives have a fitted effect of over 45% in size
ADP FP counter = counter-screen for RECQ1 inhibitors: ADP displacement; ADP fluorescence polarization displacement counterscreen; shares compounds with RECQ1 inh-1; Potency, µM (top dose mostly 228 µM), for inactives: top-dose activity change, negative = inhibition, hits mostly inhibitors; AID 2711; hit rate 27% among 530; further: nearly all actives have a fitted effect of over 45% in size
RECQ1 inh-2 = RECQ1 helicase inhibition confirmed, round 2; shares compounds with RECQ1 inh-1; hit rate 15% among 1,100; AID 504841; recombinant RECQ1 DNA unwinding, red fluorescence; Potency, µM (doses to about 119 µM), for inactives: at the highest dose activity, negative = inhibition, usual class: inhibitors; further: nearly all actives have a fitted effect of over 50% in size
* marks the source's active call; other numbers are inactive results; i = inactive; ? = inconclusive; · = not tested or not shown; [ ] = remark or other dose. Unless noted, the call rests on the fitted dose curve; in most records, active means well fitted curve in the direction sought with a large enough effect; inconclusive means small, poorly fitted or top-dose-only effect, or another doubt; inactive means no such curve, though single readings can be large; an effect the other way counts as inactive or inconclusive. Unless noted, on the % scale 0 is the no-effect control and ±100 the full control effect; potency means the concentration at half of the fitted maximal effect.

SMILES	GoLoco inh red	BLM inh	APEX1 inh	L3MBTL1 inh	KDM4E inh	RECQ1 inh-1	RECQ1 inh-2	others
CCN(CC)c1ccc(/C=C/C(=O)c2ccc(Br)cc2)cc1	296.4%	-19.4%	-5.8%	260.5%	-7.0%	8.91µM*	50.1µM*	RECQ1 conf=63.1µM*
Cc1ccc(C)c2[nH]c(=O)c(CN(Cc3ccc4c(c3)OCO4)Cc3nnnn3Cc3ccco3)cc12	0.1%	-16.7%	?	-6.4%	?	22.4µM*	-12.7%
CN(CC(=O)Nc1ccc(OC(F)(F)F)cc1)S(=O)(=O)c1ccc2c(c1)CCC(=O)N2	·	-1.8%	·	·	·	·	·
CC[C@H]1OC(=O)[C@H](C)C(=O)[C@H](C)[C@@H](O[C@@H]2O[C@H](C)C[C@H](N(C)C)[C@H]2O)[C@](C)(OC)C[C@@H](C)C(=O)[C@H](C)[C@H]2N(CCCCn3cnc(-c4cccnc4)c3)C(=O)O[C@]12C	·	·	-3.9%	·	·	·	·
Cn1c(N)c(C(=O)COC(=O)C2CC(O)CN2S(=O)(=O)c2ccc(Cl)cc2)c(=O)n(C)c1=O (stereo not drawn)	4.5%	-1.4%	2.7%	·	-3.0%	0.3%	·	RECQ1 conf=14.9%;ADP FP counter=5.5%
COc1cc(/C=C/c2sc3ccccc3[n+]2CCCS(=O)(=O)[O-])ccc1O	-30.8%	?	-2.9%	28.2µM*	-4.0%	18.2%	·
O=c1c(-c2ccc([N+](=O)[O-])cc2)coc2c(O)c(O)ccc12	-7.5%	-18.8%	?	·	14.1µM*	8.91µM*	?
Cc1cnc(CNc2ncncc2-c2ccc3c(c2)OCO3)cn1	3.9%	0.9%	-0.1%	·	·	-3.4%	·
O=C(N/N=C/c1cc(Br)c(O)c(Br)c1O)c1ccc2c(c1)OCCO2	·	-12.9%	-14.9%	·	·	·	·
Oc1cccc(/C=N/Nc2nn3cnnc3c3ccccc23)c1	13.5%	-9.2%	-5.5%	-2.8%	-2.8%	-5.2%	·
O=C(O)CCC(=O)N1N=C(c2ccco2)CC1c1cccs1 (stereo not drawn)	-1.7%	-2.1%	4.8%	2.0%	?	-3.9%	·	RECQ1 conf=-4.3%;ADP FP counter=5.3%
CCOC(=O)C1CCN(C(=O)Nc2ccc3nc(-c4ccco4)c(-c4ccco4)nc3c2)CC1	11.9%	4.47µM*	7.94µM*	3.55µM*	?	10µM*	?
c1ccc(Nc2cccc3c(Nc4ccccc4)cccc23)cc1	34.2%	-19.7%	-7.1%	·	?	?	-14.8%
Cc1cc(C(=O)CSc2nnc(-c3ccccc3)n2-c2ccccc2)c(C)n1-c1ncn[nH]1	7.1%	-11.0%	1.1%	-4.5%	2.8%	35.5µM*	?
CCCN1C(=O)/C(=C/c2ccco2)SC1=Nc1ccc(OC)cc1	31.2%	-20.8%	?	?	?	25.1µM*	-9.2%
COc1ccc(CNC(=O)Cn2c(=O)nc(-c3ccccc3)c3cc(Cl)ccc32)cc1OC	·	-1.9%	·	·	·	·	·
COc1ccc(-c2cc(C(=O)O)no2)cc1	8.4%	6.6%	6.5%	-8.9%	-14.4%	?	4.2%
Cc1cccc(C)c1-n1c(SCC(=O)Nc2ccc(F)cc2)nnc1-c1cccc([S+](=O)([O-])N2CCCC2)c1	·	·	-2.9%	·	·	·	·

Screening data (PubChem)
